Test systems include NCI-H23 lung; NCI-H226 lung; NCI-H322M lung; HOP-62 NSCLC; NCI-H460 lung; 786-0 renal; DU-145 prostate; MDA-MB-231 breast; SF-268 CNS; SF-539 CNS; M14 melanoma; SNB-19 CNS; U251 CNS; SN12C renal; UO-31 renal; SK-OV-3 ovarian; MDA-MB-435 melanoma; SW-620 colon; HCT-116 colon; KM12 colon.
Common to all, as to experiment: NCI-60 one-dose screen, 48 h (100 = growth as untreated, 0 = no growth, -100 = all killed)
Conditions in all cases: 10 µM unless noted

This is part of a sample that, as a whole, favours compounds with a hit. Of some 83,000 tested, about 20% had one in any assay.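 The endpoint reported here, percent growth, reads 100 for growth as untreated, 0 for no net growth and -100 for all cells dead.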 A number with no mark means an inactive call. Calls of active or inactive are those of the source. Rule for the calls: active = growth percent below 10; inactive = the rest.

Take `CC(C)Nc1ccc(Nc2ccccc2)cc1`: the growth in the assay on NCI-H23 lung was 31.3%; with NCI-H226 lung, 51.1%; in the assay with NCI-H322M lung, 73.4%; in the assay with HOP-62 NSCLC, 35.3%; with NCI-H460 lung, 11%; in the assay on 786-0 renal, 51.8%. The growth was 38.7% in the assay with DU-145 prostate; 25.5% with MDA-MB-231 breast; 32.8% in the assay on SF-268 CNS; 26.1% in the assay on SF-539 CNS; 47.7% with M14 melanoma; 33.7% in the assay with SNB-19 CNS. The growth with U251 CNS is 12.5%; in the assay with SN12C renal, 19.8%; in the assay on UO-31 renal, 83.1%; with SK-OV-3 ovarian it was 27.7%; with MDA-MB-435 melanoma, 23%; in the assay with SW-620 colon, 33.8%. In addition, the results for the growth in the assay on HCT-116 colon and in the assay on KM12 colon were 9.97% (active) and 27.6%, respectively.

Turning to `CC(=O)N1N=C(c2ccccc2)CC1c1sc(N(CCCl)CCCl)nc1Cl` (centres undefined), the growth is 85.8% with NCI-H23 lung; 89.1% with NCI-H226 lung; 90.6% in the assay on NCI-H322M lung; 90% with HOP-62 NSCLC; 96.2% in the assay on NCI-H460 lung; 99.7% in the assay on 786-0 renal. In addition, the growth with DU-145 prostate is 99.5%; in the assay on MDA-MB-231 breast, 95.3%; in the assay on SF-268 CNS it was 94%; with SF-539 CNS, 106%; with M14 melanoma, 101%; with SNB-19 CNS, 86.1%. For the same compound, the growth with U251 CNS was 92.6%; in the assay with SN12C renal, 86.6%; with UO-31 renal, 80%; in the assay with SK-OV-3 ovarian it was 89.4%; with MDA-MB-435 melanoma it was 97.4%; in the assay with SW-620 colon it was 96.8%. For the same compound, the growth was 92.5% in the assay with HCT-116 colon and 95.8% in the assay on KM12 colon.

Turning to `COc1ccc(C2SCC(=O)Nc3c2c(C)nn3-c2nc3ccc(C)cc3s2)cc1O` (centres undefined), the growth in the assay with NCI-H23 lung is 55.3%; in the assay with NCI-H226 lung, 67.6%; in the assay on NCI-H322M lung, 56.3%; in the assay with HOP-62 NSCLC, 38.3%; in the assay with NCI-H460 lung, 15.7%; in the assay with 786-0 renal, 58.4%. For the same compound, the growth is 73.5% in the assay on DU-145 prostate; 36% with MDA-MB-231 breast; 44.8% in the assay with SF-268 CNS; 31% with SF-539 CNS; 53.8% in the assay on SNB-19 CNS; 31.3% in the assay with U251 CNS. For the same compound, the growth with SN12C renal is 49.6%; in the assay with UO-31 renal it was 28.4%; with SK-OV-3 ovarian, 44.2%; with MDA-MB-435 melanoma, -25.5% (active); with SW-620 colon, 28.1%; with HCT-116 colon, 34.1%. Further, in the assay with KM12 colon, the growth was 16.2%.

On to `C[C@]12CC[C@H](OC3OC(O)C(O)C(O)C3O)C=C1CCC1C2CC[C@]2(C)[C@@H](c3ccc(=O)oc3)CC[C@]12O` (some centres undefined), for which the growth with NCI-H23 lung is -68.9% (active); in the assay on NCI-H226 lung it was -70.6% (active); with NCI-H322M lung, -71.8% (active); with HOP-62 NSCLC it was -97.8% (active); in the assay with NCI-H460 lung, -80.1% (active); in the assay on 786-0 renal, -84.4% (active). The growth in the assay on DU-145 prostate was -100% (active); with MDA-MB-231 breast it was -72.1% (active); with SF-268 CNS, -99.4% (active); in the assay on SF-539 CNS it was -83.1% (active); in the assay with M14 melanoma, -81% (active); in the assay with SNB-19 CNS it was -98.8% (active). The growth in the assay with U251 CNS is 104%; with SN12C renal, -37.7% (active); in the assay with UO-31 renal, -92.3% (active); in the assay on SK-OV-3 ovarian it was -93.7% (active); in the assay with MDA-MB-435 melanoma it was -88.2% (active); with SW-620 colon it was -90.5% (active). The values for the growth in the assay on HCT-116 colon and with KM12 colon were -95.3% (active) and -93.8% (active), respectively.

On to `O=C(O)c1nn(Cc2ccc(Cl)cc2)c2ccccc12`, for which the growth with NCI-H23 lung was 105%; in the assay with NCI-H226 lung it was 101%; in the assay with NCI-H322M lung, 127%; in the assay with HOP-62 NSCLC, 108%; with NCI-H460 lung, 105%; in the assay with 786-0 renal, 108%. In addition, the growth in the assay with DU-145 prostate is 120%; in the assay with MDA-MB-231 breast it was 107%; with SF-268 CNS, 109%; with SF-539 CNS it was 102%; with M14 melanoma, 107%; with SNB-19 CNS, 96.7%. Further, the growth in the assay with U251 CNS was 100%; in the assay on SN12C renal, 93.7%; in the assay on UO-31 renal, 95.7%; in the assay on SK-OV-3 ovarian, 113%; in the assay with MDA-MB-435 melanoma, 116%; in the assay on SW-620 colon, 105%. In addition, the values for the growth in the assay with HCT-116 colon and in the assay with KM12 colon were 103% and 109%, respectively.

Regarding `Cc1ccccc1O`, the growth in the assay on NCI-H23 lung is 105%; with NCI-H226 lung it was 97%; in the assay on NCI-H322M lung, 114%; in the assay with HOP-62 NSCLC, 95.4%; in the assay on NCI-H460 lung it was 117%; with 786-0 renal, 105%. Besides, the growth was 120% in the assay on DU-145 prostate; 115% in the assay on MDA-MB-231 breast; 109% in the assay on SF-268 CNS; 104% in the assay on SF-539 CNS; 101% in the assay on M14 melanoma; 107% with SNB-19 CNS. The growth in the assay with U251 CNS was 105%; with SN12C renal, 105%; in the assay on UO-31 renal, 82.6%; in the assay on SK-OV-3 ovarian, 97.5%; with MDA-MB-435 melanoma, 117%; in the assay on SW-620 colon it was 112%. Besides, the growth is 103% in the assay on HCT-116 colon and 106% in the assay with KM12 colon.

Consider `COc1cc2c(cc1OC)CN(C)C(C)C2` (centres undefined), for which the growth is 101% with NCI-H23 lung; 96.8% in the assay with NCI-H226 lung; 106% in the assay on NCI-H322M lung; 92% in the assay on HOP-62 NSCLC; 106% with NCI-H460 lung; 101% in the assay on 786-0 renal. Moreover, the growth with DU-145 prostate is 109%; with MDA-MB-231 breast, 110%; in the assay on SF-268 CNS, 96%; with SF-539 CNS it was 105%; with M14 melanoma, 100%; in the assay with SNB-19 CNS it was 99%. The growth is 101% in the assay with U251 CNS; 94.2% in the assay with SN12C renal; 93% in the assay on UO-31 renal; 103% in the assay on SK-OV-3 ovarian; 101% in the assay on MDA-MB-435 melanoma; 100% with SW-620 colon. The growth with HCT-116 colon was 105%; with KM12 colon it was 102%.

Consider `O=C1C=CC(=O)C2C1C1(Cl)C(Cl)=C(Cl)C2(Cl)C1(Cl)Cl` (centres undefined), for which the growth with NCI-H23 lung is 58%; in the assay with NCI-H226 lung it was 56.9%; in the assay with NCI-H322M lung it was 77.2%; in the assay with HOP-62 NSCLC it was 63.5%; in the assay with NCI-H460 lung, 57.5%; with 786-0 renal, 73.9%. In addition, the growth in the assay on DU-145 prostate is 70.1%; in the assay on MDA-MB-231 breast, 44.8%; with SF-268 CNS it was 47.6%; in the assay with SF-539 CNS it was 62.5%; with M14 melanoma, 44.4%; in the assay with SNB-19 CNS, 73.8%. The growth in the assay on U251 CNS was 60.8%; with SN12C renal, 67.3%; with UO-31 renal, 44.9%; in the assay on SK-OV-3 ovarian it was 71%; with MDA-MB-435 melanoma it was 3.15% (active); in the assay with SW-620 colon, 64.7%. Moreover, the growth was 36.3% with HCT-116 colon and 38.9% in the assay on KM12 colon.
